Reference: PubChem BioAssay (Tox21)
Several values for one entry are separate records, joined by “and”; a condition that tells them apart may be missing. Equal values may be shown once. Results filed as inconclusive are left out. A call without a number means that no potency is given here. Some compounds were tested as several samples or in several runs, with calls that do not always agree. Activity calls are given as the source filed them. Unless noted, calls come from the whole dose curve; as a rule, active = well fitted curve in the direction sought with a large enough effect in the repeat runs; inconclusive = weak or mixed curves; inactive = no such curve, though single readings can be large; an effect the other way counts as inactive or inconclusive.

Legend:
[1] = qHTS assay for small molecule agonists of the p53 signaling pathway (AID 651631; calls by dose curve; note: nearly all actives have a fitted effect of over 15% in size; note: potency is the fitted concentration of half-maximal effect)
Procedure, shortened: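 We treat p53RE-bla HCT-116 cells with compounds for 16 h at 37 °C, add LiveBLAzer B/G FRET substrate for 2 h at room temperature, and measure fluorescence intensity.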

[2] = qHTS assay for small molecules that induce genotoxicity in human embryonic kidney cells expressing luciferase-tagged ATAD5 (AID 651632); note: nearly all actives have a fitted effect of over 15% in size
Procedure, shortened: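 DMSO vehicle served as the control. HEK293T reporter cells, 16 hr at 37C, then 30 min Amplite at room temperature; ATAD5 induction is measured as luciferase activity.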

[3] = qHTS assay for small molecule agonists of the p53 signaling pathway - cell viability (AID 651633; calls by dose curve;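 note: p53RE-bla HCT reporter cells with a stable beta-lactamase p53 reporter; series mostly up to about 83 µM; nearly all actives have a fitted effect of over 30% in size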)
Procedure, shortened: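 p53RE-bla cells were treated with compound for 16 hours at 37 C. Cytotoxicity was then measured as CellTiter-Glo luminescence after 30 min at room temperature.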

[4] = qHTS assay for small molecules that induce genotoxicity in human embryonic kidney cells expressing luciferase-tagged ATAD5 - cell viability (AID 651634; calls by dose curve; note: nearly all actives have a fitted effect of over 25% in size; note: potency is the fitted concentration of half-maximal effect)
Procedure, shortened: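 Here HEK293T cells with the ATAD5 luciferase reporter are incubated with test compounds for 15.5 hr, and cytotoxicity is then gauged by measuring protease activity in live cells using fluorescence.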

[5] = qHTS assay for small molecule disruptors of the mitochondrial membrane potential - cell viability (AID 720634; calls by dose curve;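 note: human HepG2 liver cancer cells; series mostly up to about 83 µM; nearly all actives have a fitted effect of over 20% in size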)
Procedure, shortened: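 Viability of HepG2 cells is scored from ATP content by luminescence; cells are exposed to compound for 1 hr at 37 C and 5% CO2, then dosed with m-MPI dye before the CellTiter-Glo reagent.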

[6] = qHTS assay for small molecule disruptors of the mitochondrial membrane potential (AID 720635); note: potency is the fitted concentration of half-maximal effect
Procedure, shortened: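 HepG2 cells exposed to compound 1 hr at 37C, then Mito-MPS dye 30 min. Ratio read of aggregate (540/590 nm) versus monomer (490/535 nm) fluorescence.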

[7] = qHTS assay to test for compound auto fluorescence at 590 nm (red) in HepG2 cells (AID 720674)
Procedure, shortened: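 HepG2 cells, 2,000 per well in MEM with 10% FBS, attached overnight at 37 C, then got 23 nL compound or DMSO. After 1 hr at 37 C, 5% CO2, red fluorescence was read at 540/590 nm against Rose Bengal sodium as reference.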

[8] = qHTS assay to test for compound auto fluorescence at 535 nm (green) in HepG2 cells (AID 720675)
[9] = qHTS assay to test for compound auto fluorescence at 460 nm (blue) in HEK293 cells (AID 720678); note: potency is the fitted concentration of half-maximal effect
Procedure, shortened: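 After cell attachment (4-5 hr, 37C), compounds were pinned onto HEK293 monolayers in 10% dialyzed FBS medium. The blue channel (405/460 nm) was read following overnight culture. Equivalency was calculated against triamterene.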

[10] = qHTS assay to test for compound auto fluorescence at 590 nm (red) in HEK293 cells (AID 720679)
Procedure, shortened: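 Plates of HEK293 cells (10% dialyzed FBS) are treated with 23 nL compound or DMSO vehicle after a 4-5 hr attachment period, incubated overnight at 37C, and read for red fluorescence at 540/590nm.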
Tags give direction and shape of the fitted curve or compound fluorescence and quenching.

SMILES | Potency [1] | Potency [2] | Potency [3] | Potency [4] | Potency [5] | Potency [6] | outcome [7] | outcome [8] | Potency [9] | outcome [10]
Cc1ccc(C)c(S(=O)(=O)O)c1 | inactive | inactive | inactive | inactive | inactive | inactive | inactive | inactive | inactive | inactive
Cc1ccc(C(C)C)cc1 | inactive | inactive | inactive | inactive | inactive | inactive | inactive | inactive | inactive | inactive
C=C(CC(=O)O)C(=O)O | inactive | inactive | inactive | inactive | inactive | inactive | inactive | inactive | inactive | inactive
O=Cc1ccc(CO)o1 | inactive | inactive | inactive | inactive | inactive | inactive | inactive | inactive | inactive | inactive
CCCCCCCCCCCCCC(=O)O | inactive | inactive | inactive | inactive | inactive | inactive | inactive | inactive | inactive | inactive
Nc1nc(N)c2nc(-c3ccccc3)c(N)nc2n1 | 26.6 µM (active) and 15.5 µM (active) and 34.4 µM (active) | inactive | inactive | inactive | inactive | inactive | inactive | inactive | 14.1 µM [fluorescent] (active) and 31.6 µM [fluorescent] (active) and 35.5 µM [fluorescent] (active) | inactive
CCOC(=O)c1ccc(O)cc1 | inactive | inactive | inactive | inactive | inactive | inactive and 21.7 µM (active) | inactive | inactive | inactive | inactive
CC(C)(C)NC[C@H](O)COc1nsnc1N1CCOCC1 | inactive | inactive | inactive | inactive | inactive | inactive | inactive | inactive | inactive | inactive
COC(=O)OC | inactive | inactive | inactive | inactive | inactive | inactive | inactive | inactive | inactive | inactive
CC(=O)c1nccs1 | inactive | inactive | inactive | inactive | inactive | inactive | inactive | inactive | inactive | inactive
CC1(C)C(=O)N(Cl)C(=O)N1Cl | inactive | inactive | inactive | inactive | inactive | inactive | inactive | inactive | inactive | inactive
CCCCCCCC(=O)O | inactive | inactive | inactive | inactive | inactive | inactive | inactive | inactive | inactive | inactive
CCCN(CCC)C(=O)SCC | inactive | inactive | inactive | inactive | inactive | inactive | inactive | inactive | inactive | inactive
O=C(O)Cc1c[nH]c2ccccc12 | inactive | inactive | inactive | inactive | inactive | inactive | inactive | inactive | inactive | inactive
Nc1cccc(C(F)(F)F)c1 | inactive | inactive | inactive | inactive | inactive | inactive | inactive | inactive | inactive | inactive
CCCCCCCCC(=O)O | inactive | inactive | inactive | inactive | inactive | inactive | inactive | inactive | inactive | inactive
CC(O)CNCC(C)O (centres undefined) | inactive | inactive | inactive | inactive | inactive | inactive | inactive | inactive | inactive | inactive
OCc1ccc(Cl)cc1Cl | inactive | inactive | inactive | inactive | inactive | inactive | inactive | inactive | inactive | inactive
CC(C)c1ccc(C(C)C)cc1 | inactive | inactive | inactive | inactive | inactive | inactive | inactive | inactive | inactive | inactive
COc1ccc(N)c(OC)c1 | inactive | inactive | inactive | inactive | inactive | 54.5 µM (active) | inactive | inactive | inactive | inactive
Brc1ccc(Oc2ccc(Br)cc2)cc1 | inactive | inactive | inactive | inactive | inactive | 21.7 µM (active) and 27.3 µM (active) | inactive | inactive | inactive | inactive
Cc1ccc([N+](=O)[O-])cc1N | inactive | inactive | inactive | inactive | inactive | inactive | inactive | inactive | inactive | inactive
O=C1OC(=O)c2c(Cl)c(Cl)c(Cl)c(Cl)c21 | inactive | inactive | inactive | inactive | inactive | inactive | inactive | inactive | inactive | inactive

SMILES | Potency [1] | Potency [2] | Potency [3] | Potency [4] | Potency [5] | Potency [6] | outcome [7] | outcome [8] | Potency [9] | outcome [10]
CCc1cccc(CC)c1N | inactive | inactive | inactive | inactive | inactive | inactive | inactive | inactive | inactive | inactive
N[C@@H](Cc1cc(I)c(Oc2ccc(O)c(I)c2)c(I)c1)C(=O)O | inactive | inactive | inactive | inactive | inactive | 23.7 µM (active) | inactive | inactive | inactive | inactive
Cc1cc(CC(=O)O)n(C)c1C(=O)c1ccc(Cl)cc1 | inactive | inactive | inactive | inactive | inactive | inactive | inactive | inactive | inactive | inactive
Cc1ccccc1C=O | inactive | inactive | inactive | inactive | inactive | inactive | inactive | inactive | inactive | inactive
COCN(COC)c1nc(N(COC)COC)nc(N(COC)COC)n1 | inactive | inactive | inactive | inactive | inactive | inactive | inactive | inactive | inactive | inactive
CN1CCCC1=O | inactive | inactive | inactive | inactive | inactive | inactive | inactive | inactive | inactive | inactive
Cc1ccncc1 | inactive | inactive | inactive | inactive | inactive | inactive | inactive | inactive | inactive | inactive
CC(=O)OCCC(C)C | inactive | inactive | inactive | inactive | inactive | inactive | inactive | inactive | inactive | inactive
CCc1cccc(O)c1 | inactive | inactive | inactive | inactive | inactive | inactive | inactive | inactive | inactive | inactive
c1cnc2c(c1)ccc1cccnc12 | 30.9 µM (active) and 24.3 µM (active) | inactive | inactive | 6.92 µM (active) and 3.86 µM (active) and 7.7 µM (active) | inactive | 30.6 µM (active) | inactive | inactive | inactive | inactive
OC[C@H]1O[C@@H](Oc2ccc(O)cc2)[C@H](O)[C@@H](O)[C@@H]1O | inactive | inactive | inactive | inactive | inactive | inactive | inactive | inactive | inactive | inactive
Cc1ccc(Cl)cc1 | inactive | inactive | inactive | inactive | inactive | inactive | inactive | inactive | inactive | inactive
Cc1nnc(NS(=O)(=O)c2ccc(N)cc2)s1 | inactive | inactive | inactive | inactive | inactive | inactive | inactive | inactive | inactive | inactive
CC/C(C)=N/O | inactive | inactive | inactive | inactive | inactive | inactive | inactive | inactive | inactive | inactive
CCCCCNCCCCC | inactive | inactive | inactive | inactive | inactive | inactive | inactive | inactive | inactive | inactive
COc1ccccc1[N+](=O)[O-] | inactive | inactive | inactive | inactive | inactive | inactive | inactive | inactive | inactive | inactive
CCCCC(CC)COC(=O)c1ccc(C(=O)OCC(CC)CCCC)cc1 (centres undefined) | inactive | inactive | inactive | inactive | inactive | inactive | – | inactive | inactive | inactive
O=[N+]([O-])c1ccccc1C(F)(F)F | inactive | inactive | inactive | inactive | inactive | inactive | inactive | inactive | inactive | inactive
COC(=O)CCCCC(=O)OC | inactive | inactive | inactive | inactive | inactive | inactive | – | inactive | inactive | inactive
O=C(c1ccccc1)c1ccc(O)c(O)c1O | inactive | inactive | inactive | inactive | inactive | 48.6 µM (active) | – | inactive | inactive | inactive
CC(=O)OC[C@H]1O[C@@](COC(C)=O)(O[C@H]2O[C@H](COC(C)=O)[C@@H](OC(C)=O)[C@H](OC(C)=O)[C@H]2OC(C)=O)[C@@H](OC(C)=O)[C@@H]1OC(C)=O | inactive | inactive | inactive | inactive | inactive | inactive | – | inactive | inactive | inactive
CC(=O)Nc1ccc(CC(=O)O)cc1 | inactive | inactive | inactive | inactive | inactive | inactive | – | inactive | inactive | inactive
CCCOC(=O)NCCCN(C)C | inactive | inactive | inactive | inactive | inactive | inactive | – | inactive | inactive | inactive
